Assay results as given in ChEMBL document CHEMBL2218924, “A broad activity screen in support of a chemogenomic map for kinase signalling research and drug discovery” (Biochem J, 2013).

How the values were obtained:
[1] = molecular target: Rho-associated protein kinase 2 (Homo sapiens) (UniProt O75116); conditions: at 1 µM
[2] = molecular target: Rho-associated protein kinase 2 (Homo sapiens) (UniProt O75116); conditions: at 10 µM
[3] = molecular target: Proto-oncogene tyrosine-protein kinase receptor Ret (Homo sapiens) (UniProt P07949); conditions: at 1 µM
[4] = molecular target: Proto-oncogene tyrosine-protein kinase receptor Ret (Homo sapiens) (UniProt P07949); conditions: at 10 µM
[5] = molecular target: Macrophage-stimulating protein receptor (Homo sapiens) (UniProt Q04912); conditions: at 1 µM
[6] = molecular target: Macrophage-stimulating protein receptor (Homo sapiens) (UniProt Q04912); conditions: at 10 µM
[7] = molecular target: Proto-oncogene tyrosine-protein kinase ROS (Homo sapiens) (UniProt P08922); conditions: at 1 µM
Sequence of Proto-oncogene tyrosine-protein kinase ROS (Homo sapiens) (P08922 whole entry): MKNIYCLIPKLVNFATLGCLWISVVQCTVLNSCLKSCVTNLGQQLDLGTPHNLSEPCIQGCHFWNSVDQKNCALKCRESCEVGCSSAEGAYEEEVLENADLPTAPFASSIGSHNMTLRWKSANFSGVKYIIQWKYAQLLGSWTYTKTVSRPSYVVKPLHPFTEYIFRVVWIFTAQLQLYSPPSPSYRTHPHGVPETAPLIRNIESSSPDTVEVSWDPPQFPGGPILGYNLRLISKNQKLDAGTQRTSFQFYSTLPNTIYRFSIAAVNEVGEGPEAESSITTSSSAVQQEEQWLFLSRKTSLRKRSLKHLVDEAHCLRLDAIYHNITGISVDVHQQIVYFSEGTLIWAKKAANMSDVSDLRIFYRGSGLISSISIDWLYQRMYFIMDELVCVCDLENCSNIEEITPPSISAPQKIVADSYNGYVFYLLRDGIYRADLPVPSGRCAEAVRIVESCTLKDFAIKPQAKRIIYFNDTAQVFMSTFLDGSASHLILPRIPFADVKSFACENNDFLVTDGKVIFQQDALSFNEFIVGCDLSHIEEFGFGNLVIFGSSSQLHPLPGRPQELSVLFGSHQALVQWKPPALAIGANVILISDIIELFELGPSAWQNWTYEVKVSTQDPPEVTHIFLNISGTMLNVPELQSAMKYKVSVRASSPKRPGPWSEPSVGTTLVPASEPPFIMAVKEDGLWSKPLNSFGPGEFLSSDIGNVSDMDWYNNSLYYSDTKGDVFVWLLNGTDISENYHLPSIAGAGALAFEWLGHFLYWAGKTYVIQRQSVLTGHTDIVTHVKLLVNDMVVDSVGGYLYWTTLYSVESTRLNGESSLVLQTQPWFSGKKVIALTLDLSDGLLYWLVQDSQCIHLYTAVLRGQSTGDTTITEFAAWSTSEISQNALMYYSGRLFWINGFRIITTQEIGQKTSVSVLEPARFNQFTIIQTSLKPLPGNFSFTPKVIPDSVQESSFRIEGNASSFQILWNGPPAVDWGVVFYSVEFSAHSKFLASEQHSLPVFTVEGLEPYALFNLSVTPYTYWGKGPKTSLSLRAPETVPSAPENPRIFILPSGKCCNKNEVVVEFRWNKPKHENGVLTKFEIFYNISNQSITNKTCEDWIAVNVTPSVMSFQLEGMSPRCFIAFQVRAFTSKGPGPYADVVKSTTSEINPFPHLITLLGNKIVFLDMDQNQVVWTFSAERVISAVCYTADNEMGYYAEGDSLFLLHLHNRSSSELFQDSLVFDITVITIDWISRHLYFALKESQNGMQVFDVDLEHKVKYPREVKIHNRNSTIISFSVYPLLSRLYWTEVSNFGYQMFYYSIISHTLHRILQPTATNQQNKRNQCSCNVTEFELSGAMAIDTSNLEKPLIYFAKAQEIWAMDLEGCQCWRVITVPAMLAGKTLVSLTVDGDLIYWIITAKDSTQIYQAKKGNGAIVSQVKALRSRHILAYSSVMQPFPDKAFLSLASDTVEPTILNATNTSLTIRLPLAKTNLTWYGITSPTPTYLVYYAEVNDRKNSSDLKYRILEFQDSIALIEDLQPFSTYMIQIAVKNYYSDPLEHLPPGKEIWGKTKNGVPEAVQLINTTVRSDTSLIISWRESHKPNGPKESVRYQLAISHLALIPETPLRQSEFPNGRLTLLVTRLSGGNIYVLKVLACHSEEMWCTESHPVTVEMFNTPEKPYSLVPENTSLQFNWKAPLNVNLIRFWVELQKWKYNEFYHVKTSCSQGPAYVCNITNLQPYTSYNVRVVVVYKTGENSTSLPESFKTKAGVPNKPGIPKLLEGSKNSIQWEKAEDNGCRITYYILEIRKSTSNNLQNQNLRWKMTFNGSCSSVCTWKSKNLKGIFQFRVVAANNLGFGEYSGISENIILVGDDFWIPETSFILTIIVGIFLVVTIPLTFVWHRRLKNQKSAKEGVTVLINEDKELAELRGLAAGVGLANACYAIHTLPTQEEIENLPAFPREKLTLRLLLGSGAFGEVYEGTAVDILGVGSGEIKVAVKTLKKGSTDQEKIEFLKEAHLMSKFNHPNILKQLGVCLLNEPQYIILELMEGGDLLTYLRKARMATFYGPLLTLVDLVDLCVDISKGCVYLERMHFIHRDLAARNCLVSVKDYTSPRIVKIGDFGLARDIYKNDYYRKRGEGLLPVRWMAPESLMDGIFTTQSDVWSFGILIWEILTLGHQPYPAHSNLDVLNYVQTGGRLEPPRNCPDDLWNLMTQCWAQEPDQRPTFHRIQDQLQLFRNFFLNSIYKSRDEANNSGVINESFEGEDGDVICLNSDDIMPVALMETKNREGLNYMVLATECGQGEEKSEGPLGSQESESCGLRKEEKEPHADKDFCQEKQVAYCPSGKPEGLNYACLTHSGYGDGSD

[8] = molecular target: Proto-oncogene tyrosine-protein kinase ROS (Homo sapiens) (UniProt P08922); conditions: at 10 µM
[9] = molecular target: T1, Tyrosine-protein kinase receptor TYRO3 (Homo sapiens) (UniProt Q06418); conditions: at 1 µM
T1 sequence (whole entry): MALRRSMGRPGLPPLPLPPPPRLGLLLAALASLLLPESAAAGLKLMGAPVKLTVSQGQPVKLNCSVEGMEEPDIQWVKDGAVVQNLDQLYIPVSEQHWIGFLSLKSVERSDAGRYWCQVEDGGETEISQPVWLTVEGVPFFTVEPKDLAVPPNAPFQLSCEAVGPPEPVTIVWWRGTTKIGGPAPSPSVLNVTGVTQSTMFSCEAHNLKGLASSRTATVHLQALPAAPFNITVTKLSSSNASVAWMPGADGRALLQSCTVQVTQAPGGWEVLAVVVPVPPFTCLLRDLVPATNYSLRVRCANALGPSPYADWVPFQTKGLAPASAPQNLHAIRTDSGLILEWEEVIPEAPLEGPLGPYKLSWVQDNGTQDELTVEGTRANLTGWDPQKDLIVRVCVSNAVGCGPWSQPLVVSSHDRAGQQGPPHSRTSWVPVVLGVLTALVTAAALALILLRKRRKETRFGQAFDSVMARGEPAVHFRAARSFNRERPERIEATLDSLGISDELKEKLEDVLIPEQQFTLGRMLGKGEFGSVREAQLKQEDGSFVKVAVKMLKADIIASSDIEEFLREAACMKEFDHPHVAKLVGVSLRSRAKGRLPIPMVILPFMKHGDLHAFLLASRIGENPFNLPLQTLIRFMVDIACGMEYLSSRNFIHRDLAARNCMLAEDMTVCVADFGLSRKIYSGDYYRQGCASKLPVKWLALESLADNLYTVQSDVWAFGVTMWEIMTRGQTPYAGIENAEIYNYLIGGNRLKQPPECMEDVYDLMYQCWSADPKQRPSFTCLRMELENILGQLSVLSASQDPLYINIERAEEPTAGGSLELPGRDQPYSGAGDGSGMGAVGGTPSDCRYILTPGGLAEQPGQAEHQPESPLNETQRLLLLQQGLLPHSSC

[10] = molecular target: T1, Tyrosine-protein kinase receptor TYRO3 (Homo sapiens); conditions: at 10 µM
[11] = molecular target: Ribosomal protein S6 kinase alpha-1 (Homo sapiens) (UniProt Q15418); conditions: at 1 µM
Sequence of Ribosomal protein S6 kinase alpha-1 (Homo sapiens) (Q15418 whole entry): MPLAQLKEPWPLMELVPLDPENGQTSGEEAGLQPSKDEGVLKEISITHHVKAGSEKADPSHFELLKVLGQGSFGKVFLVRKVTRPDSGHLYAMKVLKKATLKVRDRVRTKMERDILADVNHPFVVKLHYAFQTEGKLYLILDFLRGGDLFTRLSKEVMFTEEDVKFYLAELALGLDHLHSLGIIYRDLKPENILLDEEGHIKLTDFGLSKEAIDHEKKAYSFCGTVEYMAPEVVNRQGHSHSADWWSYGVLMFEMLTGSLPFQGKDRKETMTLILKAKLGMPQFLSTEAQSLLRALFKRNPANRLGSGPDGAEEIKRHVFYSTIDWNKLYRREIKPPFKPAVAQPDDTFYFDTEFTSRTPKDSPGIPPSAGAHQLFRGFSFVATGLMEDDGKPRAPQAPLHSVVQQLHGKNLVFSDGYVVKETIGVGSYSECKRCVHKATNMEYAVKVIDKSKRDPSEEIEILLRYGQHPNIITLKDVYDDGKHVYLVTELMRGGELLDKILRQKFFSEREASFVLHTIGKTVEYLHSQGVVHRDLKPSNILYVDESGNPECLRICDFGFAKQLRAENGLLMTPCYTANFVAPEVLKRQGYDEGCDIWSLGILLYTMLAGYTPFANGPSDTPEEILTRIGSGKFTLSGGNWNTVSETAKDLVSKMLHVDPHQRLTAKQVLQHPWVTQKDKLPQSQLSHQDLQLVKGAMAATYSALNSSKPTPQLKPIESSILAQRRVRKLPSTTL

[12] = molecular target: Ribosomal protein S6 kinase alpha-1 (Homo sapiens) (UniProt Q15418); conditions: at 10 µM
[13] = molecular target: Ribosomal protein S6 kinase alpha-3 (Homo sapiens) (UniProt P51812); conditions: at 1 µM
Sequence of Ribosomal protein S6 kinase alpha-3 (Homo sapiens) (P51812 whole entry): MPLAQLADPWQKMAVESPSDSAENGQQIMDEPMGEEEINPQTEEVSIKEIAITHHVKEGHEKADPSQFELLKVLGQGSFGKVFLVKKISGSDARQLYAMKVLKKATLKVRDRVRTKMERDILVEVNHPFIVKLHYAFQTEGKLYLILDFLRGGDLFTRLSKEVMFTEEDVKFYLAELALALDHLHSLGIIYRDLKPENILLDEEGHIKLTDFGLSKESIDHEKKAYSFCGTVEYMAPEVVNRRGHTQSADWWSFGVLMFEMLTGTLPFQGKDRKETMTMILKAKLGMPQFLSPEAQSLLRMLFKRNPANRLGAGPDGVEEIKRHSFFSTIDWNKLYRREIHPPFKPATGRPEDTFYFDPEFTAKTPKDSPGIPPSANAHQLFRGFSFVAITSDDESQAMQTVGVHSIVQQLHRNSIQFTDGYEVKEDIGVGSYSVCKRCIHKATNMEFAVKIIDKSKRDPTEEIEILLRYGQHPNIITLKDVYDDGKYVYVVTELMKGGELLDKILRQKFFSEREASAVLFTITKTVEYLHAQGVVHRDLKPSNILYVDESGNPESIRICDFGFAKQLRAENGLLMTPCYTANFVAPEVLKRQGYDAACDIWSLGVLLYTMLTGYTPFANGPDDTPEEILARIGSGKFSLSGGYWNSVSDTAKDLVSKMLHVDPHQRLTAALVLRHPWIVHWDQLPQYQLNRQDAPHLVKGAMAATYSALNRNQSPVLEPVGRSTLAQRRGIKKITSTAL

[14] = molecular target: Ribosomal protein S6 kinase alpha-3 (Homo sapiens) (UniProt P51812); conditions: at 10 µM
[15] = molecular target: Ribosomal protein S6 kinase alpha-2 (Homo sapiens) (UniProt Q15349); conditions: at 1 µM
Sequence of Ribosomal protein S6 kinase alpha-2 (Homo sapiens) (Q15349 whole entry): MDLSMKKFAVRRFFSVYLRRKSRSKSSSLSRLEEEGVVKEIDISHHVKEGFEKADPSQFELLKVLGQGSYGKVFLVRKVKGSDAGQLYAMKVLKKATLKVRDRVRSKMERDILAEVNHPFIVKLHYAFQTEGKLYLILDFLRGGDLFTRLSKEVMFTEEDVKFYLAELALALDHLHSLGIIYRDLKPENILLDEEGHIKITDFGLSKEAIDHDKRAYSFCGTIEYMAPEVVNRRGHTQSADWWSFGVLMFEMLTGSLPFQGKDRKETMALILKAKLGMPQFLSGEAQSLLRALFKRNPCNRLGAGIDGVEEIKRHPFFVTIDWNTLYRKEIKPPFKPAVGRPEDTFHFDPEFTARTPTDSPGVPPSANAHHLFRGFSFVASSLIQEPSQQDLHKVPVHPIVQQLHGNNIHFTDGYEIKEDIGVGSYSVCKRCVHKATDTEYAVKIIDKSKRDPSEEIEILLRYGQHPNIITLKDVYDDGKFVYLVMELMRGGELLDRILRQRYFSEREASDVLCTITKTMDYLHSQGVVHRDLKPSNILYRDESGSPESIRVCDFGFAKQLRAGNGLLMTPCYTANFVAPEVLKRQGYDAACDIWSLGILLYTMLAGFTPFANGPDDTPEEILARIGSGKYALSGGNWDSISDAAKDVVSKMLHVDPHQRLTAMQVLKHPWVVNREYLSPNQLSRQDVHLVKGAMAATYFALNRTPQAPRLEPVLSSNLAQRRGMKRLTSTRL

[16] = molecular target: Ribosomal protein S6 kinase alpha-2 (Homo sapiens) (UniProt Q15349); conditions: at 10 µM
[17] = molecular target: Ribosomal protein S6 kinase alpha-6 (Homo sapiens) (UniProt Q9UK32); conditions: at 1 µM
[18] = molecular target: Ribosomal protein S6 kinase alpha-6 (Homo sapiens) (UniProt Q9UK32); conditions: at 10 µM
[19] = molecular target: Mitogen-activated protein kinase 14 (Homo sapiens) (UniProt Q16539); conditions: at 1 µM
Sequence of Mitogen-activated protein kinase 14 (Homo sapiens) (Q16539 whole entry): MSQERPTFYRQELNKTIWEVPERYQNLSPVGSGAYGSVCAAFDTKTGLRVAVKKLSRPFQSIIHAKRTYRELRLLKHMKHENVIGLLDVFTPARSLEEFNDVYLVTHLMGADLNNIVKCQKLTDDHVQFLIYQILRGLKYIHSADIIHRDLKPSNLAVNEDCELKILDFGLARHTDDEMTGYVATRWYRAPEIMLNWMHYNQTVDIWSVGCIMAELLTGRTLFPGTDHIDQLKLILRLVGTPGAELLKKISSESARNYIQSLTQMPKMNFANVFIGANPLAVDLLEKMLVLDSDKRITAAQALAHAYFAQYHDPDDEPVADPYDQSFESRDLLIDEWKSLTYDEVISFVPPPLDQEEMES

[20] = molecular target: Mitogen-activated protein kinase 14 (Homo sapiens) (UniProt Q16539); conditions: at 10 µM

NC(=O)c1ccc2[nH]c(-c3ccc(Oc4ccc(Cl)cc4)cc3)nc2c1
residual activity [1]: 83% | residual activity [2]: 72% | residual activity [3]: 105% | residual activity [4]: 85% | residual activity [5]: 74% | residual activity [6]: 84% | residual activity [7]: 92% | residual activity [8]: 84% | residual activity [9]: 106% | residual activity [10]: 97% | residual activity [11]: 91% | residual activity [12]: 67% | residual activity [13]: 30% | residual activity [14]: 11% | residual activity [15]: 18% | residual activity [16]: 5% | residual activity [17]: 27% | residual activity [18]: 29% | residual activity [19]: 90% | residual activity [20]: 84%

Ic1cccc(CSc2nnc(-c3ccncc3)o2)c1
residual activity [1]: 68% | residual activity [2]: 58% | residual activity [3]: 93% | residual activity [4]: 74% | residual activity [5]: 81% | residual activity [6]: 78% | residual activity [7]: 93% | residual activity [8]: 75% | residual activity [9]: 112% | residual activity [10]: 94% | residual activity [11]: 55% | residual activity [12]: 46% | residual activity [13]: 39% | residual activity [14]: 28% | residual activity [15]: 30% | residual activity [16]: 24% | residual activity [17]: 97% | residual activity [18]: 100% | residual activity [19]: 90% | residual activity [20]: 79%

Oc1c2ccccc2c2c3c(cccc13)N=N2
residual activity [1]: 74% | residual activity [2]: 39% | residual activity [3]: 43% | residual activity [4]: 11% | residual activity [5]: 78% | residual activity [6]: 51% | residual activity [7]: 93% | residual activity [8]: 85% | residual activity [9]: 97% | residual activity [10]: 81% | residual activity [11]: 86% | residual activity [12]: 64% | residual activity [13]: 54% | residual activity [14]: 32% | residual activity [15]: 58% | residual activity [16]: 22% | residual activity [17]: 43% | residual activity [18]: 52% | residual activity [19]: 96% | residual activity [20]: 85%

Nc1cccc(-c2cc3c(Oc4cccc(O)c4)ncnc3[nH]2)c1
residual activity [1]: 93% | residual activity [2]: 87% | residual activity [3]: 2% | residual activity [4]: 0% | residual activity [5]: 83% | residual activity [6]: 40% | residual activity [7]: 98% | residual activity [8]: 60% | residual activity [9]: 6% | residual activity [10]: 0% | residual activity [11]: 97% | residual activity [12]: 68% | residual activity [13]: 68% | residual activity [14]: 32% | residual activity [15]: 76% | residual activity [16]: 27% | residual activity [17]: 56% | residual activity [18]: 41% | residual activity [19]: 54% | residual activity [20]: 11%

Oc1ccc(Nc2nc(-c3ccc(Cl)cc3)cs2)cc1
residual activity [1]: 100% | residual activity [2]: 102% | residual activity [3]: 97% | residual activity [4]: 87% | residual activity [5]: 95% | residual activity [6]: 106% | residual activity [7]: 110% | residual activity [8]: 97% | residual activity [9]: 97% | residual activity [10]: 96% | residual activity [11]: 113% | residual activity [12]: 103% | residual activity [13]: 75% | residual activity [14]: 86% | residual activity [15]: 91% | residual activity [16]: 80% | residual activity [17]: 93% | residual activity [18]: 113% | residual activity [19]: 89% | residual activity [20]: 35%

CC(C)n1cnc2/c(=N/c3cccc(Cl)c3)nc(NCCO)[nH]c21
residual activity [1]: 83% | residual activity [2]: 66% | residual activity [3]: 93% | residual activity [4]: 40% | residual activity [5]: 74% | residual activity [6]: 70% | residual activity [7]: 77% | residual activity [8]: 63% | residual activity [9]: 118% | residual activity [10]: 51% | residual activity [11]: 50% | residual activity [12]: 22% | residual activity [13]: 15% | residual activity [14]: 6% | residual activity [15]: 6% | residual activity [16]: 2% | residual activity [17]: 34% | residual activity [18]: 21% | residual activity [19]: 84% | residual activity [20]: 74%

O=C1Nc2cc(Br)ccc2/C1=C1/Nc2ccccc2/C1=N\O
residual activity [1]: 90% | residual activity [2]: 93% | residual activity [3]: 1% | residual activity [4]: 0% | residual activity [5]: 79% | residual activity [6]: 89% | residual activity [7]: 90% | residual activity [8]: 87% | residual activity [9]: 81% | residual activity [10]: 78% | residual activity [11]: 72% | residual activity [12]: 73% | residual activity [13]: 24% | residual activity [14]: 6% | residual activity [15]: 17% | residual activity [16]: 28% | residual activity [17]: 38% | residual activity [18]: 24% | residual activity [19]: 85% | residual activity [20]: 83%

O=C1NC(=O)c2c1c1c3ccccc3[nH]c1c1[nH]c3cc(Br)ccc3c21
residual activity [1]: 93% | residual activity [2]: 89% | residual activity [3]: 91% | residual activity [4]: 77% | residual activity [5]: 79% | residual activity [6]: 83% | residual activity [7]: 102% | residual activity [8]: 96% | residual activity [9]: 110% | residual activity [10]: 98% | residual activity [11]: 63% | residual activity [12]: 49% | residual activity [13]: 49% | residual activity [14]: 43% | residual activity [15]: 44% | residual activity [16]: 32% | residual activity [17]: 83% | residual activity [18]: 82% | residual activity [19]: 93% | residual activity [20]: 85%

O=C1c2ccccc2-[n+]2ccc3c([nH]c4ccccc43)c21
residual activity [1]: 89% | residual activity [2]: 86% | residual activity [3]: 89% | residual activity [4]: 75% | residual activity [5]: 77% | residual activity [6]: 70% | residual activity [7]: 89% | residual activity [8]: 88% | residual activity [9]: 104% | residual activity [10]: 107% | residual activity [11]: 97% | residual activity [12]: 116% | residual activity [13]: 55% | residual activity [14]: 50% | residual activity [15]: 101% | residual activity [16]: 90% | residual activity [17]: 95% | residual activity [18]: 102% | residual activity [19]: 87% | residual activity [20]: 85%

CCOc1cc2ncnc(Nc3cccc(Br)c3)c2cc1OCC
residual activity [1]: 91% | residual activity [2]: 70% | residual activity [3]: 30% | residual activity [4]: 1% | residual activity [5]: 101% | residual activity [6]: 57% | residual activity [7]: 103% | residual activity [8]: 100% | residual activity [9]: 51% | residual activity [10]: 16% | residual activity [11]: 100% | residual activity [12]: 72% | residual activity [13]: 102% | residual activity [14]: 40% | residual activity [15]: 90% | residual activity [16]: 48% | residual activity [17]: 92% | residual activity [18]: 46% | residual activity [19]: 57% | residual activity [20]: 13%

COc1ccc(OC)c2c(=S)c3ccccc3[nH]c12
residual activity [1]: 86% | residual activity [2]: 95% | residual activity [3]: 110% | residual activity [4]: 96% | residual activity [5]: 69% | residual activity [6]: 82% | residual activity [7]: 99% | residual activity [8]: 92% | residual activity [9]: 108% | residual activity [10]: 93% | residual activity [11]: 116% | residual activity [12]: 106% | residual activity [13]: 99% | residual activity [14]: 107% | residual activity [15]: 90% | residual activity [16]: 88% | residual activity [17]: 98% | residual activity [18]: 98% | residual activity [19]: 88% | residual activity [20]: 91%

CCN(CC)CCCCN1c2ccccc2Oc2ccc(Cl)cc21
residual activity [1]: 110% | residual activity [2]: 91% | residual activity [3]: 108% | residual activity [4]: 117% | residual activity [5]: 105% | residual activity [6]: 91% | residual activity [7]: 100% | residual activity [8]: 101% | residual activity [9]: 108% | residual activity [10]: 108% | residual activity [11]: 110% | residual activity [12]: 117% | residual activity [13]: 67% | residual activity [14]: 64% | residual activity [15]: 109% | residual activity [16]: 90% | residual activity [17]: 118% | residual activity [18]: 104% | residual activity [19]: 93% | residual activity [20]: 84%

Cc1nc2cc3nc(-c4cccs4)cnc3cc2n1C
residual activity [1]: 113% | residual activity [2]: 93% | residual activity [3]: 65% | residual activity [4]: 35% | residual activity [5]: 106% | residual activity [6]: 97% | residual activity [7]: 109% | residual activity [8]: 112% | residual activity [9]: 98% | residual activity [10]: 79% | residual activity [11]: 115% | residual activity [12]: 89% | residual activity [13]: 102% | residual activity [14]: 75% | residual activity [15]: 107% | residual activity [16]: 83% | residual activity [17]: 101% | residual activity [18]: 84% | residual activity [19]: 114% | residual activity [20]: 112%
